# Results from PubChem BioAssay (Tox21).
# Results filed as inconclusive are left out. A call without a number means that no potency is given here. Activity calls are given as the source filed them. Unless noted, calls follow the shape of the dose curve; as a rule, active = well fitted curve in the direction sought with a large enough effect in the repeat runs; inconclusive = weak or mixed curves; inactive = no such curve, though single readings can be large; an effect the other way counts as inactive or inconclusive.
# Key:
# [1] = target: Luciferin 4-monooxygenase (Photinus pyralis) (UniProt P08659); test: qHTS assay to identify small molecule inhibitors of firefly luciferase (AID 1224835); also: nearly all actives have a fitted effect of over 25% in size; also: potency is read from the fitted curve at half-maximal effect
# Chain of Luciferin 4-monooxygenase (Photinus pyralis) (P08659 whole entry, looked up): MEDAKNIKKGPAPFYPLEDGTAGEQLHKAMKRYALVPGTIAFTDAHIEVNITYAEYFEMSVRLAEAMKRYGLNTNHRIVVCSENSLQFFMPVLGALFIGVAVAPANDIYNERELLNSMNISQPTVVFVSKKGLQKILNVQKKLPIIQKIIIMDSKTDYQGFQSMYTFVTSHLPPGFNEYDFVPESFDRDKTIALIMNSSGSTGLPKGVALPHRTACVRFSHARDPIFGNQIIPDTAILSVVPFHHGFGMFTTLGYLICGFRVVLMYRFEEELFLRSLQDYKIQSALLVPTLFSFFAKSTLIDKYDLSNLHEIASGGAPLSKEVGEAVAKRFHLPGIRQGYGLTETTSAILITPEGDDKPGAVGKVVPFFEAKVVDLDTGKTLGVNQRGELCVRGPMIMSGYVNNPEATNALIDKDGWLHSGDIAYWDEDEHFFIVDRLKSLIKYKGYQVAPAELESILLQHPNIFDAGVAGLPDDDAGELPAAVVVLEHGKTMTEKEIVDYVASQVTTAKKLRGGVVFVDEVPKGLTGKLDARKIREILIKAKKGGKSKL
# How it was run: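 Biochemical qHTS: compounds run as interplate titrations against purified firefly enzyme, with D-luciferin and ATP each at its KM concentration. Light output recorded by CCD imaging.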
# [2] = qHTS assay to identify small molecule agonists of the constitutive androstane receptor (CAR) signaling pathway - cell viability counter screen (AID 1224836); also: nearly all actives have a fitted effect of over 45% in size; also: potency is read from the fitted curve at half-maximal effect
# How it was run: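 Using CellTiter-Fluor, viability of HepG2 cells harbouring hCAR and CYP2B6-2.2kb was measured following 23 h incubation with a 15-concentration compound series plus PK11195 (0.75 uM final).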
# [3] = qHTS assay to identify small molecule antagonists of the constitutive androstane receptor (CAR) signaling pathway - cell viability counter screen (AID 1224837); also: nearly all actives have a fitted effect of over 45% in size; also: potency is read from the fitted curve at half-maximal effect
# How it was run: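 Read-out: CellTiter-Fluor fluorescence after 23 hr at 37 C/5% CO2. Cells: HepG2 double-stable for hCAR and CYP2B6-2.2kb. Compounds tested at 15 concentrations in the presence of CITCO, final concentration 50 nM.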
# [4] = target: Nuclear receptor subfamily 1 group I member 3 (Homo sapiens) (UniProt Q14994); test: qHTS assay to identify small molecule antagonists of the constitutive androstane receptor (CAR) signaling pathway (AID 1224838);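 also: HepG2 cells stably expressing hCAR with CYP2B6 luciferase reporter stimulated by CITCO; nearly all actives have a fitted effect of over 40% in size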; also: potency is read from the fitted curve at half-maximal effect
# Chain of Nuclear receptor subfamily 1 group I member 3 (Homo sapiens) (Q14994 whole entry, looked up): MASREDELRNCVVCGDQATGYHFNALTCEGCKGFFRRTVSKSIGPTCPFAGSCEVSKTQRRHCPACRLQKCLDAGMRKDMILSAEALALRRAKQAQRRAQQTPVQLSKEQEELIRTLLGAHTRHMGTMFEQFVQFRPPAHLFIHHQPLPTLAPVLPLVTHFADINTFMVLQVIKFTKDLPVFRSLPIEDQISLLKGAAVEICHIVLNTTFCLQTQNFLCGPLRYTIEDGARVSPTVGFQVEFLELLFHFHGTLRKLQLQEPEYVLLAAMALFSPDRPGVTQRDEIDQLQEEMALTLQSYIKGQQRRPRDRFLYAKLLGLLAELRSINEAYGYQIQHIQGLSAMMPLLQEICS
# How it was run: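 Read-out: ONE-Glo luciferase luminescence after 30 min at room temperature. HepG2-CYP2B6-hCAR double-stable cells, compounds in 15-point titration plus 50 nM CITCO final, 24 h at 37 C/5% CO2.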
# [5] = target: Nuclear receptor subfamily 1 group I member 3 (Homo sapiens) (UniProt Q14994); test: qHTS assay to identify small molecule agonists of the constitutive androstane receptor (CAR) signaling pathway (AID 1224839); also: nearly all actives have a fitted effect of over 15% in size; also: potency is read from the fitted curve at half-maximal effect
# How it was run: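 Double-stable HepG2 cells (hCAR, CYP2B6-2.2kb) seeded 4 h before compound addition. Exposure 24 h with 0.75 uM PK11195 final. Luciferase detected by ONE-Glo.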
# [6] = target: Thyrotropin receptor (Homo sapiens) (UniProt P16473); test: qHTS assay to identify small molecule agonists of the thyroid stimulating hormone receptor (TSHR) signaling pathway (AID 1224843; calls by dose curve; also: nearly all actives have a fitted effect of over 45% in size; also: potency is read from the fitted curve at half-maximal effect)
# Chain of Thyrotropin receptor (Homo sapiens) (P16473 whole entry, looked up): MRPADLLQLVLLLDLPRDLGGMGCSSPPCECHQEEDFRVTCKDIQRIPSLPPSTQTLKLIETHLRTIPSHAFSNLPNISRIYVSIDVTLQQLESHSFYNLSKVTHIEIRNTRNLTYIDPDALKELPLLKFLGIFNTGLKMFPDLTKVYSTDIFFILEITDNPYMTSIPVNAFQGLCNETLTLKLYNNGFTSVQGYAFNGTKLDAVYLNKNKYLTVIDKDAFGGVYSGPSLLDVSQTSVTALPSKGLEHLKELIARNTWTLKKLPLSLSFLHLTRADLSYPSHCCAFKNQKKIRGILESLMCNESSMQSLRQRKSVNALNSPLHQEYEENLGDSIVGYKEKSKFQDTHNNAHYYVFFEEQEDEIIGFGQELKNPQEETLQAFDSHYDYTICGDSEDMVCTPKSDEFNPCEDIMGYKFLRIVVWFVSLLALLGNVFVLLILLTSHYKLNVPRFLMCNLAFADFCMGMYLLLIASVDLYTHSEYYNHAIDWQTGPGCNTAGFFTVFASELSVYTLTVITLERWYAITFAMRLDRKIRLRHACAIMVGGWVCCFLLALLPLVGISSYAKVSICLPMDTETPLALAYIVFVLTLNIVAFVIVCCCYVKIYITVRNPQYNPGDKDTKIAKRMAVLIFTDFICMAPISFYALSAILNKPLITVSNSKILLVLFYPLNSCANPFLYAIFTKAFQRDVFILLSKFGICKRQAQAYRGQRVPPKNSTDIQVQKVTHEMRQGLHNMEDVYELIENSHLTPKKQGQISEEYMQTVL
# How it was run: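 Agonist-mode screen: TSHR HEK293 cells received test chemicals for half an hour at room temperature, then HTRF cAMP detection reagents for one hour prior to fluorescence measurement. Each chemical ran as a 15-concentration series, triplicated.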
# [7] = qHTS assay to identify small molecule agonists of the hypoxia (HIF-1) signaling pathway - cell viability counter screen (AID 1224844; calls by dose curve; also: nearly all actives have a fitted effect of over 50% in size; also: potency is read from the fitted curve at half-maximal effect)
# How it was run: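 CellTiter-Glo luminescence read-out, 30 min RT, taken in the same wells as the beta-lactamase HRE reporter assay; HRE-bla ME-180 cells, 0.5% dialyzed FBS, 17 hr compound treatment at 37C, 5% CO2.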
# [8] = qHTS assay to identify small molecule antagonists of the estrogen related receptor signaling pathway with the pleiotropic PPARgamma coactivator (PGC) from Tox21 10K library - cell viability counter screen (AID 1224840; active = well fitted cell-killing curve with a large enough effect in the repeat runs, not every such curve was filed as active; also: nearly all actives have a fitted effect of over 40% in size; also: potency is read from the fitted curve at half-maximal effect)
# How it was run: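 Fluorescence read-out of CellTiter-Fluor viability reagent, added after cells had been exposed to compound in DMSO for 17.5 h at 37 C; 30 min development at 37 C/5% CO2. Cells: PGC/ERR line, 2,000/well.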
# [9] = qHTS assay to identify small molecule antagonists of the estrogen related receptor signaling pathway with the pleiotropic PPARgamma coactivator (PGC) from Tox21 10K library (AID 1224841; call rule not given here; also: actives are mostly falling curves and most rising ones were filed inactive; nearly all actives have a fitted effect of over 50% in size; also: potency is read from the fitted curve at half-maximal effect)
# How it was run: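 Luminescence read-out (One-Glo luciferase reagent, 30 min at room temperature) from PGC/ERR cells exposed to DMSO-dissolved test compounds for 18 h at 37 C; cells, 2,000 per well, had been preincubated 6 h before compound transfer.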
# [10] = qHTS assay to identify small molecule agonists of the estrogen related receptor signaling pathway with the pleiotropic PPARgamma coactivator (PGC) from Tox21 10K library (AID 1224842); also: nearly all actives have a fitted effect of over 15% in size
# How it was run: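 PGC/ERR reporter cell line, 2,000 cells per well, incubated 6 h at 37 C before 23 nL compound in DMSO was added. After 18 h at 37 C, One-Glo luminescence read following 30 min at room temperature.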
Structure (SMILES),Potency [1],Potency [2],Potency [3],Potency [4],Potency [5],Potency [6],Potency [7],Potency [8],Potency [9],Potency [10]
SCCCCCCCCS,inactive,inactive,inactive,inactive,inactive,inactive,inactive,–,–,–
CCN=C1C=CC(=C(c2ccc(N(CC)CC)cc2)c2ccc(N(CC)CC)cc2)c2ccccc21,28.1 µM (active),6.08 µM (active),6.08 µM (active),6.08 µM (active),inactive,–,21.7 µM (active),9.63 µM (active),–,–
CCCN(CCc1cccs1)[C@H]1CCc2c(O)cccc2C1,inactive,inactive,inactive,inactive,inactive,29.8 µM (active),inactive,–,inactive,inactive
CCCCCCCCCCCC(=O)N(CC)CC,inactive,inactive,inactive,inactive,54.5 µM (active),inactive,–,–,–,–
Nc1ncnc2c1ncn2[C@@H]1O[C@H](COP(=O)(O)O)[C@@H](O)[C@H]1O,inactive,inactive,inactive,inactive,inactive,inactive,inactive,–,–,–
C1CC(COCC2CO2)CCC1COCC1CO1 (configuration not stated),inactive,inactive,inactive,inactive,inactive,inactive,–,–,–,inactive
C[C@]12CC[C@H]3C(=CCc4cc(O)ccc43)[C@@H]1CCC2=O,35.6 µM (active),inactive,inactive,inactive,27.3 µM (active),–,38.9 µM (active),–,inactive,–
CNC(=S)NN,inactive,43.3 µM (active),17.2 µM (active),–,–,inactive,–,13.7 µM (active),9.69 µM (active),inactive
CCCCCCCCCCCCCC[n+]1ccccc1,inactive,7.7 µM (active),9.69 µM (active),48.6 µM (active),–,–,49 µM (active),54.5 µM (active),–,inactive
CCCCN(CCCC)CCC(O)c1cc2c(Cl)cc(Cl)cc2c2cc(C(F)(F)F)ccc12 (configuration not stated),inactive,inactive,inactive,inactive,–,inactive,21.3 µM (active),–,–,–
CC(C)=C1CC[C@@H](C)CC1=O,inactive,inactive,inactive,inactive,–,inactive,inactive,inactive,–,–
c1cc(OCC2CO2)cc(OCC2CO2)c1 (configuration not stated),inactive,inactive,inactive,–,inactive,inactive,–,–,–,–
Cc1cccc(C)c1NC(=O)CN1CCN(CCCC(c2ccc(F)cc2)c2ccc(F)cc2)CC1,inactive,23.7 µM (active),23.7 µM (active),inactive,–,inactive,–,inactive,–,–
Cc1occc1SSc1ccoc1C,inactive,inactive,inactive,–,inactive,inactive,–,–,–,–
[O]=[Zr],39.8 µM (active),inactive,inactive,–,–,–,–,inactive,inactive,inactive
O=C(O)CC(=O)O,inactive,inactive,inactive,inactive,–,inactive,inactive,–,–,–
C=CC(=O)OCCOCC(CC)(COCCOC(=O)C=C)COCCOC(=O)C=C,inactive,71.4 µM (active),31.9 µM (active),–,inactive,inactive,–,16 µM (active),40.2 µM (active),inactive
C=CC(C)(CCC=C(C)C)OC(=O)/C=C/c1ccccc1 (configuration not stated),inactive,inactive,inactive,inactive,–,inactive,inactive,–,–,–
COC(=O)CC#N,inactive,inactive,inactive,inactive,–,inactive,inactive,inactive,–,–
CCCCNc1c(C(=O)OCC)c(C)nc2c1cnn2CC,inactive,inactive,inactive,inactive,–,inactive,inactive,–,–,–
